In PubChem BioAssay (NCI):
The panel holds about 83,000 compounds, 20% with a hit somewhere; the sample as a whole holds those more often.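 Single-concentration screen, 48 h exposure, 96-well plates. Endpoint: percent growth. Below 10 = active.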 The source made the active and inactive calls.

test system: HOP-62 NSCLC; assay: NCI-60 one-dose screen, 48 h (100 = growth as untreated, 0 = no growth, -100 = all killed); settings: 10 µM unless noted
Protocol: Growth inhibition of the HOP-62 human Non-Small Cell Lung tumor cell line is measured as a screen for anti-cancer activity. Cells are grown in 96 well plates and exposed to the test compound for 48 hours. Compounds are tested at a single concentration, which is 10^-5 M for most compounds. The reported endpoint is percent growth (GI% or GIPRCNT), where numbers from 0 - 100% represent growth inhibition, and numbers from -100% - 0 represent cell death. For example, a value of 40 represents 60% growth inhibition. A value of 0 means no net growth occurred over the course of the experiment. A value of -40 indicates 40% of cells at the beginning of the experiment died by the end of the experiment. A value of -100 means all cells are dead at the end of the experiment.
NCI-60 Human Tumor Cell Lines Screen was performed using the standard one-dose NCI protocol, which is described in more detail at https://dtp.cancer.gov/discovery_development/nci-60/default.htm.
Compounds with GIPRCNT values below 10 were considered active. Activity score was based on GIPRCNT using the following formula: […]
Score is 0 for GIPRCNT values of 100 or above, 50 for GIPRCNT values of 0, and 100 for GIPRCNT values of -100.

| SMILES | growth |
| --- | --- |
| Cc1ccc(C2CC(c3ccc(NC(=O)Nc4ccccc4)cc3)=NN2c2ccc(S(N)(=O)=O)cc2)cc1 (stereo not given) | -72.9% (active) |
| O=C(N/N=C/c1ccoc1)c1[nH]c2ccc(Br)cc2c1-c1ccccc1 | -70.6% (active) |
| CCOc1ccccc1NC(=O)N/C(N)=N/c1nc2ccccc2s1 | 33.6% (inactive) |
| CCc1ccccc1NC(=O)N/C(N)=N/c1nc2ccccc2s1 | -14.9% (active) |
| COc1ccccc1/C=C/c1cccc(NC(=S)NCCCCN(C)C)c1 | -51.1% (active) |
| Cc1[nH]nc2ccc3nc(-c4cnn(CCO)c4)c4c(c3c12)CCCC4 | 65.6% (inactive) |
| COc1ccc(NC(=O)NN2C(=O)c3ccccc3N(C)C2c2ccc(OC)cc2)cc1 (stereo not given) | 97.8% (inactive) |
| O=CNc1cccc(-n2cnc3cc(-c4ccc(O)cc4)ccc32)c1 | 42.6% (inactive) |
| N#Cc1ccc(C(=O)NNC(=O)CSc2nc3sc4c(c3c(=O)n2-c2ccc(Cl)cc2)CCCC4)cc1 | 7.62% (active) |
| Cc1ccc(C2CC(c3ccc(NC(=O)Nc4ccccc4)cc3)=NN2c2ccc(S(C)(=O)=O)cc2)cc1 (stereo not given) | -39.8% (active) |
| Cc1cccc(C)c1Nc1nnc(-c2c[nH]c3ccccc23)o1 | 83.1% (inactive) |
| Cc1ccc2c(c1)nc(-c1ccccc1)n2CC(=O)N=Nc1c(O)[nH]c2ccc(Cl)cc12 | -79.7% (active) |
| CCN1C(=O)N(CC)C2NNC(Sc3c(C(=O)O)c4ccccc4n(CC(C)C)c3=O)=NC21 (stereo not given) | 34.1% (inactive) |
| COc1ccc2c(c1)C(Sc1ccc(F)cc1)c1c(nc(N)c(C#N)c1N)O2 (stereo not given) | 111% (inactive) |
| CC(=O)c1c2c(c3ccc4c5ccccc5ccc4n13)C(=O)c1ccccc1C2=O | 70.7% (inactive) |
| OC1CCC(Cn2c(C(F)(F)F)cc3c(Cl)ncnc32)CC1 (stereo not given) | 13.3% (inactive) |
| O=C(Cn1c(/C=C/c2ccc([N+](=O)[O-])cc2)nc2ccccc2c1=O)Nc1ccccc1 | 49% (inactive) |
| COc1ccc2c(c1)c(-c1cc(N)n3nc(-c4c[nH]c5ccccc45)cc3n1)cn2C | -71.5% (active) |
| S=C(Nc1ccc(OCc2nc3ccc(Cl)cc3[nH]2)cc1)NC1CCCCC1 | -20.7% (active) |
| Cc1cc(Cl)ccc1NC(=O)Nc1ccc(-c2ccc3c(c2)NC(=O)/C3=C\c2ccc[nH]2)cc1 | 99.6% (inactive) |

| SMILES | growth |
| --- | --- |
| COc1cc(NC(=O)CSc2nnc(-c3ccc(-c4nc5ccc(Cl)cc5[nH]4)cc3)o2)cc(OC)c1OC | 65.9% (inactive) |
| Cc1ccc(C(=O)Nc2cc(-n3ccnc3)cc(C(F)(F)F)c2)cc1-n1cc(-c2cnc3cccnn23)nn1 | 107% (inactive) |
| N#CC1=C(c2cccs2)Nc2c(c(-c3ccccc3)nn2-c2ccccc2)C12C(=O)Nc1ccccc12 (stereo not given) | -20% (active) |
| COc1cc(CNC(=O)C[C@H](C)CCC=C(C)C)ccc1OCc1cn(-c2ccc(Cl)cc2Cl)nn1 | 11.3% (inactive) |
| COc1ccc(/C=C/c2nc3ccccc3c(=O)n2CC(=O)Nc2ccccc2)cc1 | 2.16% (active) |
| O=C(N/N=C/c1occc1Br)c1[nH]c2ccc(Br)cc2c1-c1ccccc1 | -69.1% (active) |
| O=C1/C(=C/c2cnc(-c3ccccc3)s2)SC(=S)N1Cc1ccc2c(c1)OCO2 | 12.2% (inactive) |
| COC(=O)c1c(C(=O)OC)c2ccc3c4ccccc4ccc3n2c1C(=O)C(C)Br (stereo not given) | 67.1% (inactive) |
| COc1ccc(C(=O)NNC(=O)CSc2nc3sc4c(c3c(=O)n2-c2ccc(Cl)cc2)CCCC4)cc1 | 18.7% (inactive) |
| O=c1[nH]c2ccccc2cc1CSc1ccccc1Nc1nccc(-c2ccc3c(c2)OCO3)n1 | 40.6% (inactive) |
| COC(=O)c1c(C(=O)OC)c2c3ccccc3c3ccccc3n2c1C(=O)C(C)(C)C | 118% (inactive) |
| COc1ccc2c(c1)N=c1c-2cc2c(O)[nH]c(=S)n2c1=O | 36.6% (inactive) |
| C=CC[n+]1cccc2c3ccccc3ccc21 | 44.9% (inactive) |
| COc1c(B(O)O)cc(F)cc1-c1nc2c(F)cc3[nH]ncc3c2c2c1CCCC2 | 16.8% (inactive) |
| Nc1cc2ccccc2c(=O)n1NC(=O)c1ccc(Br)cc1 | 101% (inactive) |
| Cc1ccc(C(C(=O)NC2CCCCC2)N(Cc2ccccc2Cl)C(=O)c2ccc(CN3CCOCC3)o2)o1 (stereo not given) | 107% (inactive) |
| COc1cc(C=O)ccc1OC(=O)c1cc(-c2ccc(C)cc2)n(-c2ccc(S(C)(=O)=O)cc2)n1 | 102% (inactive) |
| O=C1c2cccc3c(N4CCN(Cc5ccccc5)CC4)ccc(c23)C(=O)N1c1cccc(-c2nn(-c3ccccc3)cc2-c2nc3ccccc3s2)c1 | 123% (inactive) |
| COc1ccc(-c2nc3ccc(-c4nnc(SCC(=O)Nc5ccc(/C(C)=N\O)cc5)o4)cc3[nH]2)cc1 | 77% (inactive) |
| COc1ccc2c(c1)C(=O)N(C)C2C1c2c(cc3c(c2OC)OCO3)CCN1C (stereo not given) | 54.5% (inactive) |
